Screens from PubChem BioAssay.
Compounds with a hit are over-represented: about 18% of the library has one in this group of screens.
Six1-Eya2 inh = blocks human Six1 binding to Eya2 | actives 0.56% (n = 360,000) | activity change, % (test concentration not listed) | Q15475+O00167 | AlphaScreen GST-Six1/His-Eya2 binding, biochemical; stronger effect = lower value; in the data active means activity change below about -65%; inconclusive means mostly about -30% to -63%
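GST-Six1 + His-Eya2 (5X stock: 250/500 nM); Tris pH 8.0, 300 mM NaCl, 0.05% BSA, 0.02% Tween 20; GSH donor/Ni acceptor beads; 1 h 37 °C dark; AlphaScreen readout.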
DT40 TDP1 CPT = DT40-hTDP1 cell growth loss with CPT; AID 686979; Potency, µM (doses to about 46.2 µM), inactives show top-dose activity change, negative = growth inhibition, usual class: inhibitors; actives 12% (n = 420,000); chicken DT40 Tdp1-/-;hTDP1 cells + 20 nM CPT, ATP luminescence, 48 h; further: potency means the concentration at half of the fitted maximal effect; nearly all actives have a fitted effect of over 55% in size
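Chicken DT40 Tdp1-/- cells complemented with human TDP1, 400 cells/well, exposed to compounds plus 20 nM camptothecin for at least 48 h at 37 C; viability read as ATP content by CellTiter-Glo luminescence.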
CtBP-E1A inh = CtBP/E1A binding inhibition; AlphaScreen GST-E1A/His-CtBP binding, 1536-well; stronger effect = lower value; activity change, % (concentration not given with the values); actives 0.49% (n = 340,000); in the data active means activity change below about -65%; inconclusive means mostly about -30% to -63%
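In 5 uL wells, 23 nL compound meets equimolar GST-E1A and His-CtBP (5X stock 125 nM each) for 2 h, 37 °C. Beads (5X, 50 ug/mL) then 1 h, 37 °C, dark.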
TDP1 inh = TDP1 (human) enzyme inhibition. Potency, µM (doses to about 130 µM), inactives show top-dose activity change, negative = inhibition, most hits filed as inhibitors. recombinant TDP1, AlphaScreen DNA substrate cleavage. actives 0.28% (n = 350,000). AID 485290. Q9NUW8; further: potency means the concentration at half of the fitted maximal effect; nearly all actives have a fitted effect of over 40% in size
Target sequence (Q9NUW8 whole entry, looked up): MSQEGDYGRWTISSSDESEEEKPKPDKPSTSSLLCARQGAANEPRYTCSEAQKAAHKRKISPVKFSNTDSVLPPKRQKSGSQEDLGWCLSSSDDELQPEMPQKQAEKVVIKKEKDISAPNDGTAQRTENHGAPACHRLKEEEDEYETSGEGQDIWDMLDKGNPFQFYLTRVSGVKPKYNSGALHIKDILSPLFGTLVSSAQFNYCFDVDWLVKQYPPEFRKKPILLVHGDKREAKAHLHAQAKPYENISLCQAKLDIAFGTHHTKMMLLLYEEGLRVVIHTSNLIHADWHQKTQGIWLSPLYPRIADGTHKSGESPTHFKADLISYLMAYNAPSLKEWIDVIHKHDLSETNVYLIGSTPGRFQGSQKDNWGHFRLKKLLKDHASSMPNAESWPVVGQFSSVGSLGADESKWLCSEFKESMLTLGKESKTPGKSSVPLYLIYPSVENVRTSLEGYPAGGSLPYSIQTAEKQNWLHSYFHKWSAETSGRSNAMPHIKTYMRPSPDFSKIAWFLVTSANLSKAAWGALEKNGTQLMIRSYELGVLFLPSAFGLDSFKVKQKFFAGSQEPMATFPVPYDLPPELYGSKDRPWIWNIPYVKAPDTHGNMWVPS
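Signal: AlphaScreen proximity between streptavidin donor and anti-FITC acceptor beads on intact substrate. Reaction: Tdp1 1 nM, substrate 15 nM final, 5 min RT after 15 min compound preincubation.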
IL-1B inflam inh = inflammasome signaling inhibition, IL-1 beta readout. activity change, % at 57.5 µM. AID 743279. actives 4.7% (n = 360,000). THP-1 LPS/ATP IL-1B secretion, AlphaLISA, 16 h; stronger effect = lower value; in the data active means activity change below about -50%; inconclusive means mostly about -30% to -49%
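THP-1 cells pretreated 1 hr with compounds (up to 57.5 uM final), then stimulated with LPS (250 ng/mL final) plus ATP (1.25 mM final); secreted IL-1B measured by AlphaLISA after 16 hr, decreased signal indicating inhibition.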
DT40 TDP1 no CPT = qHTS for Inhibitors of human tyrosyl-DNA phosphodiesterase 1 (TDP1): qHTS in cells in absence of CPT; Potency, µM (titrated, usually from 46.2 µM), for inactives: top-dose activity change, negative = growth inhibition, usual class: inhibitors; AID 686978, 2013; DT40 Tdp1-/- hTDP1 cells, no CPT, ATP luminescence, 48 h; actives 15% (n = 420,000); further: potency means the concentration at half of the fitted maximal effect; nearly all actives have a fitted effect of over 55% in size
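Growth of hTDP1-complemented DT40 Tdp1-knockout cells is measured by ATP luminescence after at least 48 hr compound exposure at 37 °C, with DMSO substituting for the 20 nM CPT used in the parallel screen.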
Active calls of the source: *. Unless noted, the call rests on the fitted dose curve; in most records, active means well fitted curve in the direction sought with a large enough effect; inconclusive means small, poorly fitted or top-dose-only effect, or another doubt; inactive means no such curve, though single readings can be large; an effect the other way counts as inactive or inconclusive. On the % scale 0 is the no-effect control and ±100 the full control effect.

Results for COc1ccc(/C=C2/CCc3ccccc3C2=O)cc1OC ?
Six1-Eya2 inh: 2; DT40 TDP1 CPT: inconclusive; CtBP-E1A inh: -7; TDP1 inh: 3%; IL-1B inflam inh: -99*; DT40 TDP1 no CPT: inconclusive

How did COc1ccccc1C(=O)COC(=O)CN1C(=O)C2CC=CCC2C1=O (configuration not stated) do in these assays?
Six1-Eya2 inh: 2; DT40 TDP1 CPT: 13%; CtBP-E1A inh: 3; TDP1 inh: 1%; IL-1B inflam inh: 11; DT40 TDP1 no CPT: -4%

What do the screens show for `CCn1c2ccccc2c2nnc(SCCCn3c(=O)[nH]c4ccccc43)nc21`?
Six1-Eya2 inh: 2; DT40 TDP1 CPT: inconclusive; CtBP-E1A inh: 5; TDP1 inh: 8%; IL-1B inflam inh: 2; DT40 TDP1 no CPT: 23µM*

What do the screens show for `Cc1sc2ccc3sccc3c2[n+]1C`?
Six1-Eya2 inh: 4; DT40 TDP1 CPT: 8.2µM*; CtBP-E1A inh: 3; TDP1 inh: 7%; IL-1B inflam inh: -95*; DT40 TDP1 no CPT: 21µM*

What do the screens show for `Cc1cc(C)nc(N/C(=N\S(=O)(=O)Cc2ccccc2)Nc2ccc(F)c(Cl)c2)n1`?
Six1-Eya2 inh: -2; DT40 TDP1 CPT: 18µM*; TDP1 inh: -8%; IL-1B inflam inh: 4; DT40 TDP1 no CPT: 26µM*

How did O=C(CNCC1CCCCC1)Nc1ccc(OC(F)(F)F)cc1 do in these assays?
Six1-Eya2 inh: 8; DT40 TDP1 CPT: -15%; CtBP-E1A inh: -1; TDP1 inh: -8%; IL-1B inflam inh: -101*; DT40 TDP1 no CPT: -10%

Results for CCC(c1nnnn1-c1ccc2c(c1)OCCO2)N1CCN(CCN2CCOCC2)CC1 (configuration not stated) ?
Six1-Eya2 inh: 0; DT40 TDP1 CPT: -7%; CtBP-E1A inh: 0; IL-1B inflam inh: -1; DT40 TDP1 no CPT: 7%

Results for O=S(=O)(c1cccs1)N1CCN(c2ccc(F)cc2)CC1 ?
Six1-Eya2 inh: -2; DT40 TDP1 CPT: -17%; CtBP-E1A inh: -1; TDP1 inh: 9%; IL-1B inflam inh: inconclusive; DT40 TDP1 no CPT: -6%

How did CCN1C(=NCCN2CCOCC2)N[C@@H](c2ccccc2)C(C(=O)OC)=C1C do in these assays?
Six1-Eya2 inh: -5; DT40 TDP1 CPT: -8%; CtBP-E1A inh: -9; IL-1B inflam inh: -4; DT40 TDP1 no CPT: -9%

What do the screens show for `CCc1nc2ccc(C(=O)NCCOc3ccc(OC)cc3)cn2c1N(C)C(=O)C1CCCCC1`?
Six1-Eya2 inh: -2; DT40 TDP1 CPT: inconclusive; CtBP-E1A inh: 1; IL-1B inflam inh: -8; DT40 TDP1 no CPT: 21µM*

How did Cc1ncc(CO)c2c1Oc1nc(-c3ccccc3)nc(SCC(=O)N(C)c3ccccc3)c1C2 do in these assays?
TDP1 inh: -14%

What do the screens show for `COc1cccc(C(=O)NCCc2sc(-c3cccc(C)c3)nc2C)c1`?
TDP1 inh: -1%

What do the screens show for `Cc1cccc(C(=O)Nc2cc3c(cc2N2CCOCC2)n(C)c(=O)n3C)c1`?
DT40 TDP1 CPT: -5%; TDP1 inh: 5%; DT40 TDP1 no CPT: inconclusive

How did NC(=O)c1ccccc1NC(=O)/C=C/c1ccccc1 do in these assays?
Six1-Eya2 inh: -2; DT40 TDP1 CPT: inconclusive; CtBP-E1A inh: 4; TDP1 inh: 4%; IL-1B inflam inh: -12; DT40 TDP1 no CPT: 21µM*

What do the screens show for `C=CCc1cc(Cl)ccc1OCCOCCNC(C)(C)C`?
Six1-Eya2 inh: 0; DT40 TDP1 CPT: inconclusive; TDP1 inh: -4%; IL-1B inflam inh: -9; DT40 TDP1 no CPT: inconclusive

How did CCOC(=O)N1CCN(C(=O)C2CCN(C(=O)c3cc4sccc4n3CC)CC2)CC1 do in these assays?
Six1-Eya2 inh: 4; DT40 TDP1 CPT: -21%; CtBP-E1A inh: 4; TDP1 inh: -3%; IL-1B inflam inh: 8; DT40 TDP1 no CPT: inconclusive

Results for Cc1nc(N2CCN(S(=O)(=O)c3cccc4nonc34)CC2)c2c3c(sc2n1)CCCC3 ?
Six1-Eya2 inh: -4; DT40 TDP1 CPT: inconclusive; CtBP-E1A inh: -14; TDP1 inh: 0%; IL-1B inflam inh: -3; DT40 TDP1 no CPT: 16µM*

How did Cc1nnc(SCC(=O)Nc2cc(S(=O)(=O)N3CCCC3)ccc2Cl)s1 do in these assays?
Six1-Eya2 inh: 0; DT40 TDP1 CPT: 0%; CtBP-E1A inh: 1; IL-1B inflam inh: 20; DT40 TDP1 no CPT: -24%

Results for Cc1ccc(C(=O)Nc2c(C(=O)NCc3ccc(Cl)cc3)sc3nc(C)cc(C)c23)cc1 ?
DT40 TDP1 CPT: 9.2µM*; TDP1 inh: -2%; DT40 TDP1 no CPT: 13µM*

What do the screens show for `Cc1c(C(=O)Nc2nc3ccccc3[nH]2)oc2ccccc12`?
Six1-Eya2 inh: -21; DT40 TDP1 CPT: 21µM*; CtBP-E1A inh: 11; TDP1 inh: 3%; IL-1B inflam inh: 17; DT40 TDP1 no CPT: 23µM*

How did CC(=O)N(CN1C(=O)CCC1=O)c1ccc(Cl)c(Cl)c1 do in these assays?
Six1-Eya2 inh: 4; DT40 TDP1 CPT: -13%; CtBP-E1A inh: -3; TDP1 inh: -3%; IL-1B inflam inh: 18; DT40 TDP1 no CPT: -15%

Results for CCOC(=O)c1c(-c2ccccc2)oc2ccc(N(C(C)=O)S(=O)(=O)c3ccc(CC)cc3)cc12 ?
DT40 TDP1 CPT: 16µM*; DT40 TDP1 no CPT: 5.8µM*
